53 compounds from PubChem BioAssay AID2685 (National Center for Advancing Translational Sciences (NCATS), 2010) can be followed below.

Each structure is given as a SMILES string. In all, about 320,000 compounds went through this assay and about 2,100 (0.66%) were called active. Another 53% or so got no clear call; they are omitted. Calls come from the whole dose curve; as a rule, active = well fitted inhibition curve with a large enough effect in the signal ratio, with a control signal flat (not every such curve was filed as active); inconclusive = small, poorly fitted or top-dose-only effect, or effect the other way, or a change in a side signal; inactive = flat fitted curve, though single readings scatter; the % refers to the signal ratio. For the sample, actives were picked, then their nearest neighbours and some compounds at random.
Potency is the fitted concentration of half-maximal effect.

The test in a line: qHTS Assay for Lipid Storage Modulators in Drosophila S3 Cells.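 For cell number change: cells counted by Cell Tracker Red CMTPX staining in the red channel.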 The conditions noted are these: BODIPY lipid droplet fluorescence, 18-24 h, cells fed with added oleic acid; cell number change: measured here: cell count max response; series mostly up to 46.1 µM. The method in brief:
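Laser-scanning cytometry quantifies lipid droplet accumulation (500–530 nm total intensity; droplet/cell object ratio) in oleic acid-fed (400 uM added) Drosophila S3 cells treated with a concentration series. 20 uM Triacsin C defined 100% inhibition.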
Consider `Cc1ccc(OCCCC(=O)Nc2ccc(N3CCOCC3)cc2)c(C)c1`, for which the Potency entry is “inactive”.
Take `CCCCS(=O)(=O)N1CCC(C(=O)NCC2CCCO2)CC1` (stereo not drawn): the Potency entry is “inactive” and the cell number change stood at 5.96%.
In the case of `Cc1ccc(CN2CCN(Cc3cnc(N4CCOCC4)s3)CC2CCO)cc1` (stereo not drawn), the Potency entry was “inactive” and the cell number change came to -2.17%.
With `CC(=O)Nc1ccc(S(=O)(=O)NCCC(=O)NCCOc2ccccc2)cc1`, the Potency result is “inactive” and the cell number change is -2.82%.
With `CC(C)(C)NCC(O)COc1c(F)cc(Br)cc1F` (stereo not drawn), the Potency was 29.1 µM (active) and the cell number change was -21.9%.
With `COc1ccc(S(=O)(=O)Nc2c(C)n(C)n(-c3ccccc3)c2=O)cc1Br`, the Potency entry was “inactive” and the cell number change turned out to be -3.28%.
For `Cc1ccc(C)n1NC(=O)c1ccccc1`, the Potency entry is “inactive” and the cell number change is 1.97%.
On to `COC(=O)c1ccc(NC(=O)CCc2nnc3ccc(N4CCC5(CC4)OCCO5)nn23)cc1`, for which the Potency entry was “inactive” and the cell number change is -17.4%.
On to `CCn1c(=O)cc(OCC(=O)Nc2ccc(C)cn2)c2ccccc21`, for which the Potency result is “inactive” and the cell number change turned out to be 8%.
`O=[N+]([O-])c1ccc(N2CCN(S(=O)(=O)Cc3ccccc3)CC2)cc1N1CCOCC1`: the Potency result was “inactive”.
With `CCCS(=O)(=O)N1CCC(C(=O)NCC2CCCO2)CC1` (stereo not drawn), the Potency result is “inactive”.
Consider `CC(C)(C)c1ccc(C(=O)NCC(=O)N2CCCC2)cc1`, for which the Potency entry was “inactive” and the cell number change came out at 12.2%.
Taken in the same sequence, the figures for `COC(=O)CNC(=O)C1CCN(S(=O)(=O)c2cnc[nH]2)CC1` were 0.326 µM (active) and -7.96%.
The like results for `CCC1Sc2ccc(S(=O)(=O)CCC(=O)Nc3ccc(OC(F)(F)F)cc3)cc2NC1=O` (stereo not drawn) were, in that order, “inactive” and 2.14%.
For the compound `Cc1nc(C)c(C(=O)OCC(=O)NCc2ccccc2)s1`, the Potency is 1.16 µM (active) and the cell number change was 2.69%.
The like results for `COc1ccc(NC(=O)C2CCCN2C(=O)NCc2ccccc2)c(OC)c1` (stereo not drawn) were, in that order, “inactive” and -2.72%.
In the case of `CCN1CCN(Cc2ccc(NC(=O)c3ccc(C)c(NC(=O)c4ccc5n[nH]nc5c4)c3)cc2C(F)(F)F)CC1`, the Potency entry was “inactive”.
Consider `O=C(NN1CCOCC1)c1cc(-c2ccc(Br)s2)nc2ccccc12`, for which the Potency result is “inactive” and the cell number change was found to be 18.5%.
`COc1ccc(N2C(=O)CC(N3CCN(c4cccc(Cl)c4)CC3)C2=O)cc1` (stereo not drawn): the Potency entry is “inactive” and the cell number change was -1.05%.
As to `O=S(=O)(NCc1cccnc1)c1ccc(Br)c2ccccc12`, the Potency result was “inactive” and the cell number change amounted to 10.4%.
With `Cc1noc(C)c1S(=O)(=O)N1CCCC(C(=O)NCCc2ccc(Cl)cc2)C1` (stereo not drawn), the Potency entry is “inactive”.
On to `CCc1cccc(CC)c1NC(=O)C1SC(=Nc2ccccc2C)C(c2nc3ccccc3s2)=C1N` (stereo not drawn), for which the Potency entry is “inactive”.
Take `COc1cc(OC)cc(C(=O)NCC(=O)OCC(=O)NC(C)(C)C)c1`: the Potency result was “inactive” and the cell number change turned out to be 16.7%.
Take `CCCC(=O)Nc1ccc2oc(=O)ccc2c1`: the Potency result was “inactive” and the cell number change came out at -4.63%.
For `COc1cccc(NC(=S)Nc2cc(C(=O)O)ccc2N2CC3CC(C2)c2cccc(=O)n2C3)c1` (stereo not drawn), the Potency result was “inactive” and the cell number change worked out at -20.1%.
Take `CCC(Sc1nc(N)cc(N)n1)C(=O)O` (stereo not drawn): the Potency is 20.6 µM (active) and the cell number change is -9.76%.
For the compound `COc1ccc(C)cc1N1CC(C(=O)Nc2ccccc2N2CCCCC2)CC1=O` (stereo not drawn), the Potency is 1.03 µM (active) and the cell number change is 3.68%.
On to `O=S(=O)(Nc1cccc(-n2cnnn2)c1)c1ccccc1`, for which the Potency result is “inactive” and the cell number change is -16.7%.
As to `COc1ccccc1-c1ccc(SCC(=O)NCc2ccc3c(c2)OCO3)nn1`, the Potency result is “inactive”.
Turning to `C/C(=N\NC(=O)c1ccn(C)n1)c1ccc(NC(=O)C2CCC2)cc1`, the Potency was 13 µM (active) and the cell number change was determined as -21.2%.
Turning to `COc1cc(C(=O)N2CCN(C)CC2)cc(OC)c1OC`, the Potency entry is “inactive” and the cell number change was determined as -9.94%.
For the compound `Cc1ccc(C2=NNC(=O)C(P(=O)(c3ccccc3)c3ccccc3)C2)cc1` (stereo not drawn), the Potency entry is “inactive” and the cell number change was 21.3%.
For `CCOC(=O)CSc1[nH]c(=O)cc(C)c1C#N`, the Potency result was “inactive” and the cell number change is 23.9%.
In the case of `CC(C)NC(=O)CN(Cc1ccccc1)S(=O)(=O)c1ccccc1`, the Potency result is “inactive” and the cell number change was 1.76%.
Taken in the same sequence, the figures for `O=C(NCCc1c[nH]c2ccccc12)C(=O)NCC(c1ccco1)N1CCN(c2ccccc2)CC1` (stereo not drawn) were “inactive” and -12.5%.
Turning to `CC(=O)c1c(COC(=O)c2ccc(Cl)cc2)nc2ccccc2[n+]1[O-]`, the Potency entry was “inactive” and the cell number change stood at 15.2%.
Take `c1ccc(CCCNCC2COc3ccccc3O2)cc1` (stereo not drawn): the Potency result was “inactive” and the cell number change was 19.8%.
Turning to `COCCNC(=O)Cn1c(=O)n(CCCC(=O)NCc2ccc3c(c2)OCO3)c(=O)c2sccc21`, the Potency result is “inactive” and the cell number change came out at 7.14%.
With `COc1ccc(S(=O)(=O)c2c(O)c3ccc(C(=O)Nc4ccc(F)cc4)cc3[nH]c2=O)cc1`, the Potency result is “inactive” and the cell number change was -7.08%.
`Cc1ccc(Nc2nc(-c3ccncc3)nc3ccccc23)cc1`: the Potency result was “inactive” and the cell number change worked out at -7.93%.
The like results for `O=C(CSc1nnc2c(n1)[nH]c1ccc(F)cc12)NC1CC1` were, in that order, 20.6 µM (active) and -6.52%.
As to `CC(C)n1c(N)c(C#N)c2ccc([N+](=O)[O-])cc2c1=O`, the Potency result is “inactive” and the cell number change is 17.3%.
Regarding `CN(C)C(=O)c1cc(C(=O)c2c(F)cccc2F)c[nH]1`, the Potency result was “inactive” and the cell number change is -8.76%.
Consider `COc1ccc(CNc2nc(S(=O)(=O)c3ccccc3)c(Cl)s2)cc1OC`, for which the Potency entry is “inactive” and the cell number change is -10.4%.
For `CN1/C(=C\C(=O)C(F)F)C(C)(C)c2ccccc21`, the Potency result was “inactive”.
As to `CC(C)(C)c1ccc(C(=O)NCC(=O)N2CCCCCC2)cc1`, the Potency result is “inactive” and the cell number change is 5.65%.
For the compound `Cc1cc(S(=O)(=O)NCc2ccccc2)ccc1OCC(=O)NCc1ccccn1`, the Potency is 5.17 µM (active) and the cell number change is 6.72%.
As for `O=C(NCn1cnccc1=O)c1ccccc1`, the Potency was 20.6 µM (active) and the cell number change is 1.39%.
For the compound `O=S(=O)(Nc1cccc(-n2cnnn2)c1)c1cc(Br)ccc1Br`, the Potency is 20.6 µM (active) and the cell number change was -10.7%.
Consider `O=C(CNC(=O)c1ccccc1)OCc1cccc(Br)c1`, for which the Potency result is “inactive” and the cell number change is -18.3%.
In the case of `CCOC(=O)c1[nH]c2cc(OC)c(OC)cc2c1NC(=O)c1nonc1C`, the Potency result was “inactive” and the cell number change is -8.79%.
The like results for `CC(C)C(=O)Nc1cccc(C(=O)Nc2ccc(S(=O)(=O)N3CCOCC3)cc2)c1` were, in that order, 13 µM (active) and -1.62%.
As for `O=C(NCc1nc2ccccc2[nH]1)c1c(F)c(F)c(F)c(F)c1F`, the Potency result was “inactive” and the cell number change was -0.311%.
